Rab9 prom act: activates the Rab9 promoter; Huh7 Rab9 promoter-luciferase reporter, luminescence, 24 h; Potency, µM (series often up to 9.22 µM), for inactives: at the highest dose activation, negative = inhibition, actives largely listed as activators; 320,000 compounds, 2.8% hits; AID 485297; also: % of control where 0% means no effect; nearly all actives have a fitted effect of over 60% in size
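Luciferase signal after 10 min detection reagent at ambient indicates Rab9 promoter upregulation; stably transfected Huh7 cells were treated 24 h with compound in DMSO at 37 °C, 5% CO2.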
SMN2 splice enh: increases expression of the SMN2 splice variant; HEK293 SMN2-luciferase splicing reporter, luminescence, 30-36 h; Potency, µM (top dose mostly 46.1 µM), for inactives: at the top dose activity change, positive = activation, actives largely listed as activators; 210,000 compounds, 2.8% hits; also: % of control where 0% means no effect; nearly all actives have a fitted effect of over 55% in size
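qHTS luciferase splicing reporter: luminescence rises when SMN2 exon 7 is included in transfected HEK293 cells. Compound exposure lasted 30-36 h at 37C, with 4.5 mM final sodium butyrate as control, followed by a ONE-Glo read.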
ELG1 genotox: induces genotoxicity in HEK293T cells with luciferase-tagged ELG1. HEK293T ELG1-luciferase reporter, luminescence, 16 h. Potency, µM (top dose mostly 46 µM), for inactives: at the highest dose activity change, positive = activation, usual class: activators. 330,000 compounds, 1.3% hits; also: % of control where 0% means no effect; nearly all actives have a fitted effect of over 60% in size
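Genotoxic stress is detected as increased luminescence from luciferase-tagged ELG1 in HEK293T cells, measured with ONE-Glo after a 16 hr treatment at 37 °C.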
NPC1 promoter act: activates the NPC1 promoter | Huh7 NPC1 promoter luciferase reporter, 24 h | Potency, µM (titrated, usually from 9.22 µM), without a hit: at the highest dose activation, usual class: activators | 320,000 compounds, 2.4% hits; also: % of control where 0% means no effect; nearly all actives have a fitted effect of over 60% in size
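Luminescence from an NPC1 promoter-driven luciferase reporter in stably transfected Huh7 cells was measured after 24 h compound treatment at 37 °C, followed by 10 min ambient incubation with luciferase detection reagent.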
FLuc modulator: counter-screen for miR-21 project: firefly luciferase inhibitors or activators. P08659. purified FLuc, Km substrates, luminescence inhibition. Potency, µM (doses to about 57.5 µM), for the others: at the highest dose activity change, negative = inhibition, most hits filed as inhibitors. 360,000 compounds, 6.9% hits. AID 588342;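 also: plate controls were vehicle for no effect and reference inhibitor for full effect; nearly all actives have a fitted effect of over 55% in size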
Target sequence (P08659 whole entry, looked up): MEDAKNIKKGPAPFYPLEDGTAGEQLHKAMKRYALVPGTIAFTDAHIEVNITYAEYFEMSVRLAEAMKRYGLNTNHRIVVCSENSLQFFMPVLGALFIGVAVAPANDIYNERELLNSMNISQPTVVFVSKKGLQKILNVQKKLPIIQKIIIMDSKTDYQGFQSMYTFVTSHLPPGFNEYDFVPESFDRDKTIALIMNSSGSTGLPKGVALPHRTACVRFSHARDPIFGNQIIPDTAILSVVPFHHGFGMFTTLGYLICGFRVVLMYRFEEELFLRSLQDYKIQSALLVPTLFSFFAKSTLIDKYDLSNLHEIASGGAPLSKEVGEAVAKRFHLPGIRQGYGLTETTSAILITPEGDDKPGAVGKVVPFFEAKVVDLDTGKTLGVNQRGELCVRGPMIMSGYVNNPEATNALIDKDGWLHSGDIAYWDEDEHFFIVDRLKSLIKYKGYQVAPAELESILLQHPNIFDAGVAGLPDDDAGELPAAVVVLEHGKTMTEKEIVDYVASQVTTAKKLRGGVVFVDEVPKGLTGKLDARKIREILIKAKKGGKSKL
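Purified P. pyralis luciferase, 10 nM final, with Km-level 10 uM D-luciferin and 10 uM ATP in 50 mM Tris acetate pH 7.5, 10 mM Mg acetate, 0.01% Tween-20, 0.05% BSA; 6-point qHTS titration about 60 µM downward; luminescence read.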
ELG1 repair inh: inhibitors of ELG1-dependent DNA repair in HEK293T cells; AID 504467; 330,000 compounds, 2.3% hits; Potency, µM (titrated, usually from 46.1 µM), without a hit: top-dose activity change, negative = inhibition, most hits filed as inhibitors; HEK293T ELG1-luciferase reporter, luminescence, 16 h; DNA damage induced by 5-fluorouridine; also: % is scaled to controls: 0 for no effect and ±100 for the full control effect; nearly all actives have a fitted effect of over 55% in size
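Luminescence from the luciferase reporter, measured 30 min after ONE-Glo reagent at room temperature, was the read-out. Beforehand, 2,000 cells per well were exposed for 16 hr at 37 °C to 5-fluorouridine together with compound or vehicle.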
Numbers without * were called inactive; ? = inconclusive; / = no result shown; [ ] = dose if it differs, or a comment. An excerpt weighted towards active compounds, which were near 9.2% of everything screened. Calls follow the shape of the dose curve; as a rule, active = well fitted curve in the direction sought with a large enough effect; inconclusive = small, poorly fitted or top-dose-only effect, or another doubt; inactive = no such curve, though single readings can be large; an effect the other way counts as inactive or inconclusive. Potency is read from the fitted curve at half-maximal effect.

SMILES	Rab9 prom act	SMN2 splice enh	ELG1 genotox	NPC1 promoter act	FLuc modulator	ELG1 repair inh
CCCCCCCCCCCCCCCCn1cc[n+](CC(C)=O)c1	-12%	-11%	-15%	-14%	0%	0%
Cc1ccc(CNC(=O)C(C)n2nc(C)n3c(cc4sccc43)c2=O)cc1 (centres undefined)	/	0%	/	/	7%	/
Cc1ccc(C)c(S(=O)(=O)c2nnn3c2nc(N2CCCCC2)c2sccc23)c1	/	/	/	/	-8%	/
CCCN(CCC)c1ccc(/C=C/c2ccc3cc(OCC)ccc3n2)cc1	2.2µM*	/	10%	?	6.7µM*	?
CCOc1ccc(NS(=O)(=O)c2ccc(C(=O)N3CC(C)OC(C)C3)cc2)cc1 (centres undefined)	-4%	/	0%	-5%	8%	?
COc1ccc(-c2csc(C)n2)cc1Br	25%	17%	?	14%	15µM*	?
CC(C)(CO)CNC(=O)CCc1nnc(CCCc2ccccc2)o1	12%	/	4%	-1%	-15%	?
COc1cc(/C=C/C(=O)OCC(=O)Nc2cc(S(=O)(=O)N3CCOCC3)ccc2Cl)cc(OC)c1OC	/	/	-1%	/	/	18µM*
O=C(OCc1ccccc1)N1CCc2ccccc21	1.6µM*	/	16µM*	0.63µM*	2.7µM*	?
Oc1cc(-c2ccc(N3CCCCC3)nc2)cc2cccnc12	4%	/	18µM*	10%	?	?
COc1ccc(OC)c2sc(NC(=O)c3ccc(S(=O)(=O)N4CCCC4)cc3)nc12	/	/	/	/	-1%	/
Cc1cc(C(=O)CSc2nnnn2-c2ccccc2)c(C)n1-c1ccc2c(c1)OCO2	-3%	-90%	17%	-3%	1%	-3%
N=c1oc2cc(O)ccc2cc1C(=O)Nc1ccc(F)cc1	3.5µM*	/	?	?	2.7µM*	?
COc1ccc(C(=O)Nc2cc(OC)nc(OC)n2)cc1	0.79µM*	7.9µM*	?	2.2µM*	4.3µM*	?
Cc1cc(-c2ccccc2)n2nc(-c3ccc(Cl)cc3)cc2n1	/	/	/	/	-2%	/
CCCCNS(=O)(=O)c1ccc2nc(SCC(=O)c3ccccc3OC)[nH]c2c1	-5%	-25%	-11%	-3%	1%	21µM*
O=C(c1ccc(S(=O)(=O)N2CCCC2)cc1)N1CCC(CN2C(=O)c3cccc4cccc(c34)C2=O)CC1	-9%	/	-18%	-7%	-2%	10µM*
Cc1ccsc1/C=N/NC(=O)c1ccc2nc[nH]c2c1	?	21%	9%	23%	?	?
CC(=O)Nc1ccc(/C=C2/Sc3ccccc3C2=O)cc1	-8%	26%	?	-1%	0.76µM*	?
Cc1cccc(/C(N)=N/OC(=O)Cc2cccc3ccccc23)c1	2%	8%	-3%	0%	0%	-3%
COc1ccc(C(=O)N/N=C/c2ccc(OC(=O)c3ccccc3)cc2)cc1	6%	-10%[1.84 µM]	?	1%	0%	?
Cn1cccc1/C=C1\SC(=Nc2ccc(O)cc2)NC1=O	-6%	/	16µM*	23%	?	?
O=C(NN=C1CCCC1)c1cc(-c2ccc(F)cc2)nc2ccccc12	-8%	1%	7%	0%	-20%	?
N/C(=N\OC(=O)c1ccc(Cl)cc1)c1nonc1N	-10%	17%	17%	-1%	1.7µM*	26%
COC(=O)c1cnn(-c2ccccc2)c1/C=N/NC(=S)Nc1ccccc1	-5%	/	-7%	0%	-2%	21µM*
SMILES	Rab9 prom act	SMN2 splice enh	ELG1 genotox	NPC1 promoter act	FLuc modulator	ELG1 repair inh
CN1CC[C@]2(CCN3CCc4c(oc5ccccc45)[C@@H]3C2)N(C)C1=O	0%	/	?	-2%	1%	?
Cc1ccc(NS(=O)(=O)c2cc(NC(=O)c3ccc4c(c3)NC(=O)CS4)ccc2Cl)c(C)c1	-5%	-81%	-17%	-4%	?	23µM*
CC(=O)C1CCC2C3CC=C4CC(O)CC[C@@]4(C)C3CC[C@]12C (some centres undefined)	/	0%	/	/	/	/
Cc1ccc(S(=O)(=O)Nc2cccc(C(=O)NCc3ccc(S(N)(=O)=O)cc3)c2)cc1	1%	/	-4%	0%	3%	-21%
Cc1ccc(CNC(=O)c2c[nH]n3c(=O)c(Cc4ccc(Cl)cc4)c(C)nc23)cc1	/	3%	/	/	?	/
CC(C)c1ccc2oc(-c3ccc(Cl)c(NC(=O)c4cccs4)c3)nc2c1	/	4%	/	/	2.1µM*	/
Cc1ccc(-c2csc(NC(=O)c3ccc4c(=O)n5c(nc4c3)CCCCC5)n2)cc1	-7%	/	-11%	-5%	?	2.9µM*
CSCC(=O)N1CCCC(CNC(=O)c2ccc(-c3ccccc3)cc2)C1 (centres undefined)	-2%	/	-6%	2%	21µM*	?
O=C(NCC(c1ccco1)S(=O)(=O)c1cccs1)c1ccccc1 (centres undefined)	/	/	/	/	-7%	/
CC(=O)Nc1ccccc1-c1nc2ccccc2n(CC(=O)c2ccc(Br)cc2)c1=O	/	/	/	/	-10%	/
CC(C(=O)NCC1CCCCC1)N1CCN(S(=O)(=O)c2cccs2)CC1 (centres undefined)	-5%	/	0%	-1%	-9%	3%
Cc1cccc(CSc2cn(CC(=O)N3CCCC3)c3ccccc23)c1	/	/	/	/	15µM*	/
CCCCOc1cccc(C(=O)N(Cc2ccc(C)o2)c2ccccn2)c1	/	/	/	/	-14%	/
Cc1ccc(/C(N)=N/OC(=O)CCC2CCCC2)cc1	4%	22%	11%	-3%	15µM*	?
CNc1cc(C)c(C#N)c2nc3ccccc3n12	-1%	/	-6%	-1%	4%	-10%
Cc1cc(N/N=C/c2ccncc2)nc2ccccc12	2.8µM*	14µM*	?	?	11µM*	?
C=CCC1CCC/C(=N\NS(=O)(=O)c2ccc(C)cc2)C1 (centres undefined)	-4%	/	-2%	2%	5%	11%
O=C(Nc1nc2c(F)cccc2s1)C1CC1	?	/	10%	?	?	?
O=C(O)c1cc(N/N=C/c2c(O)ccc3ccccc23)ccc1Cl	1.4µM*	/	15µM*	1.6µM*	2.4µM*	?
CCOC(=O)c1c(NC(=O)c2cccs2)sc2c1CCN(C(=O)OCC)C2	1%	?	-16%	-3%	-3%	?

Compound activity: PubChem BioAssay, National Center for Advancing Translational Sciences (NCATS)
